# Integrin act MD = activators of alpha7 integrin expression for muscular dystrophy; alpha7betagal myoblasts, beta-gal FDG fluorescence, 48 h; 350,000 tested, 0.064% active; Potency, µM (top dose mostly 38.3 µM), for the others: top-dose activation, actives largely listed as activators;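 also: potency is read from the fitted curve at half-maximal effect; 100% = response of the positive control SU9516; nearly all actives have a fitted effect of over 60% in size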
#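 alpha7betagal+/- myoblasts (passage 13, 250/well) treated 48 h at 37C with compounds at 1:260 dilution of DMSO stock. Lysed, then beta-galactosidase activity read as FDG fluorescence (ex 480/em 540) after 30 min, with pre-read for autofluorescence.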
# ClpP mod = qHTS Assay for Activators of ClpP; purified B. subtilis ClpP, FRET peptide cleavage, 20 min; Potency, µM (titrated, usually from 57.5 µM), without a hit: at the top dose activity change, negative = active; 340,000 tested, 1.9% active; active = well fitted falling curve with a large enough effect; inconclusive = small, poorly fitted or top-dose-only effect; inactive = no such curve, though single readings can be large or run the other way; also: potency is read from the fitted curve at half-maximal effect; the source files actives as falling curves though it sought activators and does not explain the sign; nearly all actives have a fitted effect of over 65% in size
# Target sequence (P80244 whole entry, looked up): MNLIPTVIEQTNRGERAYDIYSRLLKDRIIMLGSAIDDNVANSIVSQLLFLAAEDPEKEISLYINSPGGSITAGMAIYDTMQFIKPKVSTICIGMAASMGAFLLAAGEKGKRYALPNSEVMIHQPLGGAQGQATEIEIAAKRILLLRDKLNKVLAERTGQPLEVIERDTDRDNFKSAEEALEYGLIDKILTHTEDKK
#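 FRET quenching reversal measured ClpP activation: 10 microg/mL B. subtilis ClpP at pH 8 with the FRET-FV decapeptide, read at 430 nm after 320 nm excitation. The 20-min minus 0-min signal was scaled between DMSO/no-enzyme wells and ADEP (5.8 microM final).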
# Pin1 inh = human Pin1 inhibition | 390,000 tested, 0.009% active | Potency, µM (titrated, usually from 115 µM), for inactives: top-dose activity, negative = inhibition, most hits filed as inhibitors | Pin1 FP peptide displacement, HiFluor488, 10 min | Q13526; active = well fitted inhibition curve with a large enough effect in the polarisation, with a control signal flat, not every such curve was filed as active; inconclusive = small, poorly fitted or top-dose-only effect, or effect the other way, or a change in a side signal; inactive = no such curve, though single readings can be large or run the other way; the % refers to the polarisation; also: potency is read from the fitted curve at half-maximal effect; % is scaled to controls: 0 for no effect and ±100 for the full control effect
# IL2 activator = IL-2 activation; IL-2 activation reporter assay, cell-based qHTS; stimulated with anti-CD3/CD4/CD28 beads; in transgenic mouse T cells; activation, % (series mostly up to about 46 µM); 360,000 tested, 0.065% active; AID 652025; in the data active = activation above about 50%; inconclusive = mostly about 30% to 49%; also: 0% is about no effect
#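 Unstimulated transgenic mouse T cells, 750 per well, received compound and, after 60 minutes, anti-CD3/anti-CD4 bead plus anti-CD28 stimulation. EGFP and DsRed were quantified after 18 hours.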
# USP2a inh = inhibitors of human ubiquitin-specific protease USP2a | USP2 core, Ub-CHOP2 coupled fluorogenic reporter, 485/531 | Potency, µM (top dose mostly 38.3 µM), for the others: top-dose activity change, negative = inhibition, usual class: inhibitors | 330,000 tested, 0.01% active | AID 463254;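 also: potency is read from the fitted curve at half-maximal effect; plate controls were DMSO wells for no effect and full inhibition by NEM control for full effect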
#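 Deubiquitinase activity read as fluorescence (485/531 nm) after Ub-CHOP2 cleavage activates the enterokinase reporter on its substrate; USP2 core 10nM, Ub-CHOP2 and substrate 25nM each, 30min compound preincubation then 60min RT; data normalized to NEM, curves fitted.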
# PKM2 act = PKM2 (human) enzyme activation | purified PKM2, Kinase-Glo ATP luminescence, activation; response scale: 0% is enzyme alone, no compound | Potency, µM (highest dose often 57.5 µM), for inactives: top-dose activation, usual class: activators | 260,000 tested, 0.34% active | AID 1631 | P14618; also: potency is read from the fitted curve at half-maximal effect; % is scaled to controls: 0 for no effect and ±100 for the full control effect; nearly all actives have a fitted effect of over 55% in size
# Target sequence (P14618 whole entry, looked up): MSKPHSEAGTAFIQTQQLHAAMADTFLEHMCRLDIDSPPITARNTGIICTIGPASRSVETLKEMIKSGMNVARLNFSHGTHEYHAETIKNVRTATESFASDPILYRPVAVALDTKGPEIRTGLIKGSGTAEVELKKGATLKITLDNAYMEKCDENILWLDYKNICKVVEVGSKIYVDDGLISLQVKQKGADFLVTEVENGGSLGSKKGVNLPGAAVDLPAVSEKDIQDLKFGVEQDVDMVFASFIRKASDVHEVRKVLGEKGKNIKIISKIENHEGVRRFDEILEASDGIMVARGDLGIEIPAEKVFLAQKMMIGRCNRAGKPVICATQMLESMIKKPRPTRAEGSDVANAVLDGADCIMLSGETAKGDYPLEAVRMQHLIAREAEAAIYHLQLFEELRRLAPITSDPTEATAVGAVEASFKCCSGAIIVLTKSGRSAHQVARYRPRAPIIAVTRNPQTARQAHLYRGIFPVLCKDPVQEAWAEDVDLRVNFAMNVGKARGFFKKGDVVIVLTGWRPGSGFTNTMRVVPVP
#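 hPK-M2, >95% pure; 0.1 mM ADP / 0.5 mM PEP final; imidazole pH7.2 buffer w/ 7 mM MgCl2, 50 mM KCl; 1 h RT; Kinase-Glo lum. Intermediate enzyme activity for dual inhibitor/activator qHTS.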
# * marks the source's active call; other numbers are inactive results; ? = inconclusive; . = not tested or not shown; [ ] = remark or other dose. In the library only some 1.9% were active in any assay of this set; here they are far more common. Unless noted, calls follow the shape of the dose curve; as a rule, active = well fitted curve in the direction sought with a large enough effect; inconclusive = small, poorly fitted or top-dose-only effect, or another doubt; inactive = no such curve, though single readings can be large; an effect the other way counts as inactive or inconclusive.
SMILES,Integrin act MD,ClpP mod,Pin1 inh,IL2 activator,USP2a inh,PKM2 act
CC(C)CN(C(=O)COC(=O)c1cccnc1Cl)c1c(N)n(Cc2ccccc2)c(=O)[nH]c1=O,-1%,28µM*,6%,1,0%,.
COC(=O)C1=C(C(=O)OC)[C@@H]2N(Cc3ccccc3)c3ccccc3[C@@]23C[C@@H](C(=O)OC)N(S(=O)(=O)c2ccc([N+](=O)[O-])cc2)C3=N1,.,.,.,.,.,-13%[11.5 µM]
Cc1ccc(OCC(=O)N(Cc2ccco2)C2CCS(=O)(=O)C2)cc1C (stereo not given),7%,-1%,-4%,3,-2%,1%
CC(=O)NC(c1ccco1)c1cc(Br)c2cccnc2c1O (stereo not given),.,.,.,.,0%,.
N#Cc1c(C(F)(F)F)cc(-c2cccs2)nc1SCc1cccnc1,-10%,8.9µM*,-1%,-2,-1%,-3%
COc1cc2c(=O)n(Cc3ccccc3)c(=O)n(CC(=O)NCCc3ccccc3)c2cc1OC,-1%,28µM*,7%,0,-2%,1%
CCOC(=O)CSc1ccc(-c2nc3ccccc3[nH]2)cn1,15%,32µM*,8%,-3,-2%,-2%
Nc1ccc2c(c1)C(=O)N(CCCCCC(=O)O)C2,21%,16µM*,-7%,-1,7%,-2%
O=C1S/C(=C\c2ccc(N3CCOCC3)o2)C(=O)N1Cc1c(F)cccc1Cl,4%,1%,?,-4,4%,2.5µM*
CCc1ccc(S(=O)(=O)c2cn(Cc3ccccc3)c3cc(N4CCCC4)c(F)cc3c2=O)cc1,.,2.8µM*,-1%,.,.,.
CC(=O)N1CCc2cc(S(=O)(=O)Nc3ccc(C)c(C)c3)ccc21,.,.,-5%,.,.,.
CCc1nc2sc(C#N)c(N)c2c2c1CCCC2,-6%,28µM*,17%,-2,.,.
COc1ccc(-c2csc3ncnc(Nc4cccc(F)c4)c23)cc1,.,-11%,-2%,.,.,.
Oc1ccc(Nc2nc3ccccc3nc2Nc2ccc(O)cc2)cc1,-42%,32µM*,?,-3,5%,18%
O=C1CCC[C@@H]2CC(N(Cc3cc4ccccc4s3)c3ccccc3)C[C@@H]3CCN1[C@H]23 (stereo not given in full),.,0%,.,.,.,.
Cc1[nH]c2ccccc2c1C(c1c[nH]c2ccccc12)c1c(C)[nH]c2ccccc12,.,-7%,.,.,.,.
O=[N+]([O-])c1cccc(S(=O)(=O)N2CCN(c3nc(-c4cccs4)nc4ccccc34)CC2)c1,.,-2%,0%,.,.,.
Cc1ccc(/C(C#N)=C\c2ccc(N3CCOCC3)o2)cc1,-44%,1%,?,0,2%,2.8µM*
CSc1nc(NCCOCCO)c2sc3nc(-c4ccco4)c4c(c3c2n1)CCC4,-66%,-15%,36%,0,-2%,22µM*
CCN(CC)CCCn1c(-c2ccccc2)nc2c(NCCOC)nc(C)nc21,.,.,.,.,.,0%
C/C(CC(=O)Nc1cccc2c1CCCC2)=N\NC(=O)c1ccccc1N,12%,28µM*,-6%,0,0%,3%
Cc1nc(-c2ccc(Cl)cc2)sc1C1(C)CC(c2ccccc2Br)=NO1 (stereo not given),7%,25µM*,2%,0,.,.
CCOc1ccc(S(=O)(=O)N2CCN(C(=S)NCc3ccco3)CC2)cc1,10%,?,21%,-1,0%,14µM*
COc1ccc(S(=O)(=O)NC(CC(=O)NC2CCCC2)c2ccco2)cc1 (stereo not given),19%,-2%,-1%,1,1%,-2%
O=C(Cn1c(-c2cccs2)cc2cc(F)ccc21)NCCCN1CCN(c2ccc(F)cc2)CC1,.,32µM*,6%,.,.,.
SMILES,Integrin act MD,ClpP mod,Pin1 inh,IL2 activator,USP2a inh,PKM2 act
O=C(c1ccccc1)c1nc[nH]c1C(=O)Nc1ccccn1,14%,28µM*,0%,-1,-1%,4%
CCN(CC)CCCN(Cc1cc2cc(OC)c(OC)cc2[nH]c1=O)C(=O)Nc1ccccc1,-16%,32µM*,3%,-2,1%,0%
CC(C)Sc1nc2ccccc2c(=O)[nH]1,-21%,-10%,37%,0,1%,-1%
CC(=O)N(C)c1ccc(NC(=S)Nc2cccc3ccccc23)cc1,-7%,32µM*,0%,-1,1%,4%
CCOc1ccccc1NC(=O)c1ccc2c(Cl)c3c(nc2c1)CCC3,.,6%,-1%,.,.,.
CCC1=C[C@@H]2CN(C1)Cc1c([nH]c3ccccc13)[C@@](C(=O)OC)(c1cc3c(cc1OC)N(C)[C@H]1[C@@](O)(C(=O)OC)[C@H](OC(C)=O)[C@]4(CC)C=CCN5CC[C@]31[C@@H]54)C2,.,1%,.,.,.,.
CC(=O)c1cc(CC=C(C)C)c(O)c(CC=C(C)C)c1O,6%,28µM*,2%,1,-2%,0%
O=C(Nc1cccc2ccccc12)N1CCN(c2ccccc2)CC1,25%,-7%,4%,-1,2%,2%
COc1ccc(C)cc1NC(C)C(=O)c1c[nH]c2ccccc12 (stereo not given),.,1%,.,.,.,.
C/C(CC(=O)Nc1ccc(N(C)C)cc1)=N\NC(=O)c1ccc([N+](=O)[O-])cc1Cl,-20%,25µM*,2%,0,-11%,18%
O=C(N/N=C1\CCCc2c1[nH]c1ccc(Cl)cc21)c1ccncc1,-4%,-2%,0%,-3,-2%,-6%
CCOC(=O)c1ccc(-c2ccc3ncnc(NCc4cccs4)c3c2)o1,.,.,33%,.,.,.
COc1cccc(-c2nc(-c3ccc(-c4ccccc4)nc3OC)no2)c1,.,25µM*,4%,.,.,.
O=c1nc2c(-c3ccccc3F)n[nH]n2c2ccccc12,13%,28µM*,-2%,-1,4%,-10%
O=C(NCc1nnnn1-c1ccc(Cl)cc1)c1ccc(Br)o1,-24%,16µM*,4%,1,3%,.
COCCNc1nc(NCCOC)c2sc(-c3ccccc3)cc2n1,.,-9%,.,-1,.,.
CCN(CC)C(=O)c1cc2c(=O)n3cccc(C)c3nc2n1C,-24%,32µM*,-4%,0,2%,0%
O=S(=O)(c1ccccc1)N1CCN(c2nc(-c3ccc(F)cc3)nc3cc(Cl)ccc23)CC1,.,.,3%,.,.,.
CCOc1ccc(CCNC(=O)c2cccc3c2C(=O)N(CCOC)C3)cc1OCC,-2%,1%,?,55*,0%,.
CN(C)c1ccc(/C=N\Nc2ccc([N+](=O)[O-])cc2[N+](=O)[O-])cc1Br,.,0%,.,.,.,.

# Assay outcomes: PubChem BioAssay, National Center for Advancing Translational Sciences (NCATS)
